Consider 54 sequences from article PMC5515408, “Sequence-specific DNA binding by MYC/MAX to low-affinity non-E-box motifs”.

In all, about 5,000 sequences were measured (“log2 normalized fluorescence”: median about 0.089, highest 2% from about 0.81 on). Many of the other results were omitted from the sample, so the highest values are more common in it than they were.

MYC (p64);MAX (p21), in MYC:MAX, sequence (P01106 16-454, chain 1 of 2): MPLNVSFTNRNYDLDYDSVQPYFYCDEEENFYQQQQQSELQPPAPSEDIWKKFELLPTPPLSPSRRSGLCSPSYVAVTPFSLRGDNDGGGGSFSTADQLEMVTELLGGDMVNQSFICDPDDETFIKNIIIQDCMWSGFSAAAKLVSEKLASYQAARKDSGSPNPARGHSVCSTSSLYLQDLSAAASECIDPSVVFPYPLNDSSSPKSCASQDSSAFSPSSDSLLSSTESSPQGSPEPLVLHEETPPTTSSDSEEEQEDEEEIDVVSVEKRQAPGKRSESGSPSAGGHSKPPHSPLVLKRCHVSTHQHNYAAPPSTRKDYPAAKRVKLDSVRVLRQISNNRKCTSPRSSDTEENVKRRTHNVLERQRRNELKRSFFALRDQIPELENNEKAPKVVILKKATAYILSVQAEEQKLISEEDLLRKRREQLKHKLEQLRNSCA
MYC (p64);MAX (p21), in MYC:MAX, sequence (P61244 other isoform, or with tags, fused parts or gaps |, chain 2 of 2): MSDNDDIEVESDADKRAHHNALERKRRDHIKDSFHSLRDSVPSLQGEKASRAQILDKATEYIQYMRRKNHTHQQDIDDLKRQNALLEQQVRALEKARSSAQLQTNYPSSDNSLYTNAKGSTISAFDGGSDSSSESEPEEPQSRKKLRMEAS

The target of this assay is MYC (p64);MAX (p21), in MYC:MAX (human;human, UniProt P01106-1;P61244-2 1-439;1-151, |). The assay can be described thus: protein-binding microarray (anti-MAX antibody); PBM: 15 mM Tris-HCl pH 7.5, 100 mM KCl, 0.075% NP40, 7.5 mM beta-mercaptoethanol, 375 ng/ul BSA, 8 ng/ul poly(dA-dT):(dA-dT), 550 ng complex, 60 min, room tempe; high values mean tight binding. The following applies: protein: recombinant;recombinant; tags: 6xHis;6xHis; copies: 1;1; label: 3' end of printed strand (linker) attached to glass slide; dsDNA, one strand shown. The method, boiled down:
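For each of ~5000 unique double-stranded 12-nt sequences, spotted in triplicate on a custom Agilent glass array, binding of His-tagged human MYC:MAX or MAX:MAX dimers is reported as log2 normalized fluorescence. The dimers (550 ng, E. coli-expressed) were incubated for 60 min at room temperature in Tris-KCl buffer, pH 7.5, with NP40, BSA and poly(dA-dT) competitor. Detection used anti-MAX and secondary antibodies with a 543 nm scan.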
With “CCGGCTGATGGGCAGTATTAATAGCTAAGATTACTATATCGACG”, the binding signal was 0.0215 log2 normalized fluorescence.

Turning to “CCGGCAGACATGGGGTATTAATAGCTAAGATTACTATATCGACG”, the binding signal was 0.458 log2 normalized fluorescence.

On to “CCGGCTGACGTCAGGTATTAATAGCTAAGATTACTATATCGACG”, for which the binding signal is 0.293 log2 normalized fluorescence.

For “CCGGCTGACACTTTGTATTAATAGCTAAGATTACTATATCGACG”, the binding signal is 0.302 log2 normalized fluorescence.

As to “CCGGCCTACACGTGGTGTTAATAGCTAAGATTACTATATCGACG”, the binding signal was 0.779 log2 normalized fluorescence.

In the case of “CCGGCTGAAAGGTCGTATTAATAGCTAAGATTACTATATCGACG”, the binding signal is 0.0812 log2 normalized fluorescence.

For “CCGGCGGTCACGTGGTATTAATAGCTAAGATTACTATATCGACG”, the binding signal was 0.805 log2 normalized fluorescence.

On to “CCGGCTGACACTTAGTATTAATAGCTAAGATTACTATATCGACG”, for which the binding signal is 0.231 log2 normalized fluorescence.

With “CCGGCTGACACGTGGGCTTAATAGCTAAGATTACTATATCGACG”, the binding signal is 0.74 log2 normalized fluorescence.

With “CCGGCCGACACGTGCTATTAATAGCTAAGATTACTATATCGACG”, the binding signal is 0.722 log2 normalized fluorescence.

On to “CCGGCTGACACGTGGATTTAATAGCTAAGATTACTATATCGACG”, for which the binding signal is 0.893 log2 normalized fluorescence.

As to “CCGGCAGACACGTGATCTTAATAGCTAAGATTACTATATCGACG”, the binding signal is 0.751 log2 normalized fluorescence.

As to “CCGGCTGACACGTGGTATTAATAGCTAAGATTACTATATCGACG”, the binding signal is 0.825 log2 normalized fluorescence.

For the sequence “CCGGCTGAAGGGCAGTATTAATAGCTAAGATTACTATATCGACG”, the binding signal is -0.0227 log2 normalized fluorescence.

As to “CCGGCTGACGACAAGTATTAATAGCTAAGATTACTATATCGACG”, the binding signal was 0.0769 log2 normalized fluorescence.

On to “CCGGCTGACACGTGCTGTTAATAGCTAAGATTACTATATCGACG”, for which the binding signal is 0.743 log2 normalized fluorescence.

As for “CCGGCTGCCACGTGGTGTTAATAGCTAAGATTACTATATCGACG”, the binding signal is 0.763 log2 normalized fluorescence.

Turning to “CCGGCTGACCGCGGGTATTAATAGCTAAGATTACTATATCGACG”, the binding signal was 0.33 log2 normalized fluorescence.

In the case of “CCGGCTGAAGGACTGTATTAATAGCTAAGATTACTATATCGACG”, the binding signal was 0.0114 log2 normalized fluorescence.

As to “CCGGCTAACACGTGGAATTAATAGCTAAGATTACTATATCGACG”, the binding signal was 0.812 log2 normalized fluorescence.

For the sequence “CCGGCTGAATACCTGTATTAATAGCTAAGATTACTATATCGACG”, the binding signal is 0.159 log2 normalized fluorescence.

Turning to “CCGGCTGACACGTGAACTTAATAGCTAAGATTACTATATCGACG”, the binding signal is 0.796 log2 normalized fluorescence.

Turning to “CCGGCTGACACACGGTCTTAATAGCTAAGATTACTATATCGACG”, the binding signal was 0.354 log2 normalized fluorescence.

“CCGGCTGAAAGAGAGTATTAATAGCTAAGATTACTATATCGACG”: the binding signal was -0.0282 log2 normalized fluorescence.

For the sequence “CCGGCTGAGTTGTGGTATTAATAGCTAAGATTACTATATCGACG”, the binding signal was 0.0821 log2 normalized fluorescence.

For the sequence “CCGGCTGAGTATACGTATTAATAGCTAAGATTACTATATCGACG”, the binding signal is 0.0171 log2 normalized fluorescence.

As to “CCGGCTGACACGCGCTATTAATAGCTAAGATTACTATATCGACG”, the binding signal was 0.811 log2 normalized fluorescence.

As to “CCGGCTGAAGTTCAGTATTAATAGCTAAGATTACTATATCGACG”, the binding signal is 0.0781 log2 normalized fluorescence.

Turning to “CCGGCTGAATTACCGTATTAATAGCTAAGATTACTATATCGACG”, the binding signal was 0.041 log2 normalized fluorescence.

Take “CCGGCTGACACGTGAGCTTAATAGCTAAGATTACTATATCGACG”: the binding signal was 0.713 log2 normalized fluorescence.

Regarding “CCGGCTGACGCGGAGTATTAATAGCTAAGATTACTATATCGACG”, the binding signal was 0.127 log2 normalized fluorescence.

Consider “CCGGCAGAGACGTGGTATTAATAGCTAAGATTACTATATCGACG”, for which the binding signal is 0.387 log2 normalized fluorescence.

Regarding “CCGGCTTAAACGTGTTATTAATAGCTAAGATTACTATATCGACG”, the binding signal is 0.426 log2 normalized fluorescence.

Take “CCGGCTGACCGGGTGTATTAATAGCTAAGATTACTATATCGACG”: the binding signal was 0.119 log2 normalized fluorescence.

For the sequence “CCGGCTGAGCTCCCGTATTAATAGCTAAGATTACTATATCGACG”, the binding signal was 0.0359 log2 normalized fluorescence.

With “CCGGCGCACACGTGCTATTAATAGCTAAGATTACTATATCGACG”, the binding signal is 0.875 log2 normalized fluorescence.

In the case of “CCGGCAGACTCGTTGTATTAATAGCTAAGATTACTATATCGACG”, the binding signal is 0.374 log2 normalized fluorescence.

For “CCGGCTGACACGTGCCCTTAATAGCTAAGATTACTATATCGACG”, the binding signal was 0.7 log2 normalized fluorescence.

Consider “CCGGCTGACGTACGGTATTAATAGCTAAGATTACTATATCGACG”, for which the binding signal was 0.112 log2 normalized fluorescence.

For the sequence “CCGGCTCACACGTGTTATTAATAGCTAAGATTACTATATCGACG”, the binding signal is 0.827 log2 normalized fluorescence.

For “CCGGCTGACACGTGCGCTTAATAGCTAAGATTACTATATCGACG”, the binding signal is 0.633 log2 normalized fluorescence.

As for “CCGGCTGAAGAGCTGTATTAATAGCTAAGATTACTATATCGACG”, the binding signal was 0.00393 log2 normalized fluorescence.

For the sequence “CCGGCCGACACGTGGGCTTAATAGCTAAGATTACTATATCGACG”, the binding signal is 0.893 log2 normalized fluorescence.

With “CCGGCTGAGCATGCGTATTAATAGCTAAGATTACTATATCGACG”, the binding signal is 0.461 log2 normalized fluorescence.

For “CCGGCTGAGGACCGGTATTAATAGCTAAGATTACTATATCGACG”, the binding signal was -0.014 log2 normalized fluorescence.

Regarding “CCGGCTGATGAGACGTATTAATAGCTAAGATTACTATATCGACG”, the binding signal was -0.0198 log2 normalized fluorescence.

Take “CCGGCTGATACGTGGTCTTAATAGCTAAGATTACTATATCGACG”: the binding signal is 0.408 log2 normalized fluorescence.

As for “CCGGCGCTCACGTGGTATTAATAGCTAAGATTACTATATCGACG”, the binding signal was 0.815 log2 normalized fluorescence.

In the case of “CCGGCTGACACGTGCTCTTAATAGCTAAGATTACTATATCGACG”, the binding signal was 0.813 log2 normalized fluorescence.

For the sequence “CCGGCTGAGTACGGGTATTAATAGCTAAGATTACTATATCGACG”, the binding signal is -0.0173 log2 normalized fluorescence.

Regarding “CCGGCTGACACGCGGTCTTAATAGCTAAGATTACTATATCGACG”, the binding signal was 1.03 log2 normalized fluorescence.

For “CCGGCGTACACGTGGTCTTAATAGCTAAGATTACTATATCGACG”, the binding signal was 0.89 log2 normalized fluorescence.

“CCGGCTGAGTGAGGGTATTAATAGCTAAGATTACTATATCGACG”: the binding signal was 0.097 log2 normalized fluorescence.

As for “CCGGCTGAAAAGCGGTATTAATAGCTAAGATTACTATATCGACG”, the binding signal was 0.0993 log2 normalized fluorescence.
